# Shown are actives, neighbours in structure and some others; about 8.7% of the full set was active somewhere.
# JMJD2A Tudor = inhibitors of human JMJD2A Tudor domain; O75164; AlphaScreen JMJD2A-Tudor / H3K4me3 peptide binding; Potency, µM (titrated, usually from 114 µM), usual class: inhibitors; 390,000 compounds, 4.4% hits; note: nearly all actives have a fitted effect of over 50% in size
# BAZ2B block = BAZ2B (human) inhibition; Potency, µM (doses to about 114 µM), most hits filed as inhibitors; 360,000 compounds, 4.4% hits; AlphaScreen BAZ2B-H3K14Ac peptide displacement; AID 504333; Q9UIF8; note: nearly all actives have a fitted effect of over 60% in size
#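 In this displacement format the biotinylated H3(5-23) peptide acetylated at Lys14 serves as ligand at 50 nM, with BAZ2B at 50 nM in PBS pH 7.4 containing 0.01% Tween-20. Donor and acceptor beads are 10 ug/mL final.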
# ALOX12 inh = blocks human arachidonate 12S-lipoxygenase. P18054. purified 12hLO, xylenol orange hydroperoxide absorbance. Potency, µM (series often up to 108 µM), most hits filed as inhibitors. 580,000 compounds, 1.1% hits. AID 1671190
#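 Purified human 12hLO at 150 nM in 25 mM Hepes, 0.01% Triton X-100, pH 7.0, preincubated 15 min at room temperature with compound. Reaction started with 40 uM arachidonic acid, 30 min at room temperature. Hydroperoxide measured by Fe-xylenol orange, 573/405 nm absorbance ratio.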
# HP1b binding inh = HP1-beta chromodomain-methylated histone interaction inhibition. AID 540317. AlphaScreen HP1-beta / biotin-H3K9me3 peptide binding. 390,000 compounds, 0.56% hits. P83916. Potency, µM (titrated, usually from 114 µM), actives largely listed as inhibitors; note: nearly all actives have a fitted effect of over 70% in size
# Target sequence (P83916 whole entry, looked up): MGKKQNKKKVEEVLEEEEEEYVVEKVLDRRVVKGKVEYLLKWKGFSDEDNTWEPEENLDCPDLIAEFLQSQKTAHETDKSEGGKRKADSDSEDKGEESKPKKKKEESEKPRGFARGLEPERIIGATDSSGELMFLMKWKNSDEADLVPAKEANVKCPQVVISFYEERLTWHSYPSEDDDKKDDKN
#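 AlphaScreen: HP1-beta (50 nM) preformed 30 min with biotin-H3(1-18)K9me3 peptide (50 nM) in PBS pH 7.4, 0.01% Tween-20. Compound added for 30 min at RT, then streptavidin donor/nickel chelate acceptor beads (10 ug/mL) for 30 min.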
# G9a block = G9a (human) methyltransferase inhibition; Q96KQ7; Potency, µM (titrated, usually from 102 µM), most hits filed as inhibitors; AID 504332; G9a H3K9 monomethylation, AlphaScreen, 2 h; 350,000 compounds, 8.8% hits; note: nearly all actives have a fitted effect of over 75% in size
# Target sequence (Q96KQ7 913-1193 limits assumed): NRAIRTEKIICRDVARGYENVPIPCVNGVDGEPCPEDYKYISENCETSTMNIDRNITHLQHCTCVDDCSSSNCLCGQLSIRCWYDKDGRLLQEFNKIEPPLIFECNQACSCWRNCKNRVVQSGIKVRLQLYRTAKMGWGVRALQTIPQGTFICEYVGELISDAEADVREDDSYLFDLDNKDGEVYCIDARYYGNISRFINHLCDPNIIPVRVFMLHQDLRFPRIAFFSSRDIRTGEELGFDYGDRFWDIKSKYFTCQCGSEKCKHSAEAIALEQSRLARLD
#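 G9a (20 nM) preincubated 15 min RT with compounds, then 500 nM biotinylated H3K9 peptide and 20 uM SAM added; 2 h RT reaction. Monomethyl-H3K9 product detected by AlphaScreen with anti-H3K9me1 antibody, streptavidin donor and anti-rabbit IgG acceptor beads.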
# Sfp inh = inhibitors of Bacillus subtilis Sfp phosphopantetheinyl transferase; 310,000 compounds, 3.5% hits; Q9F4F7; Potency, µM, usual class: inhibitors; Biochemical Sfp PPTase activity, qHTS;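 note: the enzyme is Sfp with the accession as filed and its product quenches rhodamine fluorescence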
#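 Reaction rates are the 30-min fluorescence difference (ex 525, em 598 nm) in wells containing 15 nM Sfp, 5 uM rhodamine-CoA and 12.5 uM BHQ-2-YbbR at pH 7.6 with 10 mM MgCl2.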
# A number is an active result; i = inactive; ? = inconclusive; nt = not tested or not shown; [ ] = another dose, or the depositor's remark. Calls come from the whole dose curve; as a rule, active = well fitted curve in the direction sought with a large enough effect; inconclusive = small, poorly fitted or top-dose-only effect, or another doubt; inactive = no such curve, though single readings can be large; an effect the other way counts as inactive or inconclusive.
SMILES,JMJD2A Tudor,BAZ2B block,ALOX12 inh,HP1b binding inh,G9a block,Sfp inh
CCOC(=O)C1CCN(CC(=O)Nc2cc(S(=O)(=O)N3CCOCC3)ccc2C)CC1,4µM,79µM,?,71µM,22µM,i
Cc1ccc2oc(C(=O)N(Cc3ccncc3)CC3CCCO3)c(C)c2c1 (centres undefined),i,i,i,i,?,i
Cc1sc(N2CCOCC2)nc1-c1ccc(NS(C)(=O)=O)cc1,nt,nt,35µM,nt,nt,nt
Cc1ccc(S(=O)(=O)NC(=NC(C)C)c2ccccc2)cc1,i,i,i,i,i[0.501 µM],i
O=C(Nc1ccc(F)cc1)C1CCc2nc(N3CCN(C(=O)C4CCC4)CC3)sc2C1 (centres undefined),nt,nt,i,nt,nt,nt
CCOC(=O)C(Sc1cc(C)nc(N)n1)C(C)=O (centres undefined),56µM,i,?,i,18µM,56µM
COc1ccc(C(=O)Nc2c(O)ccc3ccccc23)cc1OC,i,nt,?,i,nt,nt
Cc1sc(N)c(C(=O)c2ccccc2Cl)c1C,?,45µM,i,?,i[12.7 µM],i
CC1=C(C(=O)O)N2C(=O)[C@@H](NC(=O)[C@H](N)c3ccc(O)cc3)[C@H]2SC1,i,nt,i,i,nt,nt
COC(=O)c1ccc(C)c(NC(=O)c2cc(=O)c3cc(C)ccc3o2)c1,nt,nt,i,nt,nt,nt
O=S(=O)(NCC(c1cccnc1)N1CCN(c2ccc(F)cc2)CC1)c1cc(F)ccc1F (centres undefined),?,nt,i,i,nt,nt
Cc1cc(-n2c(C)cc(C(=O)CSc3nnc(COc4ccccc4Cl)o3)c2C)no1,nt,nt,i,nt,nt,nt
c1ccc(-c2ccccc2OCCCN2CCCC2)cc1,8.9µM,?,?,?,10µM,i
O=C(c1cccs1)N1CCN(CCCc2ccccc2)CC1,3.2µM,79µM,?,45µM,32µM,i
COc1ccc(-n2c(SCC(=O)N(C)c3ccccc3)nc3[nH]ncc3c2=O)cc1Cl,nt,nt,i,nt,nt,nt
COc1cccc(N2CCN(C(=O)C3CCN(S(=O)(=O)c4c(C)noc4C)CC3)CC2)c1,i,i,i,i,i,nt
CNC(=O)NC(=O)CSc1nc(-c2ccco2)nc2ccccc12,nt,nt,i,nt,nt,nt
CCOC(=O)Cn1c(CN2CCN(C(=O)OCC)CC2)nc2c1c(=O)n(C)c(=O)n2C,nt,nt,i,nt,nt,nt
COc1cc(CN2CCC(C(=O)NC3CCCC3)CC2)ccc1O,?,31.6µM,?,?,?,i
O=C(CN1C(=O)S/C(=C\c2ccc(-c3cc(C(=O)O)ccc3Cl)o2)C1=O)Nc1ccc2c(c1)OCO2,nt,8.9µM,?,nt,?,i
Cc1ccc2[nH]c(=O)c(CCC(=O)N3CCCCC3)cc2c1,nt,nt,i,nt,nt,nt
Cc1ccnc(NC(c2ccccc2F)c2ccc3cccnc3c2O)c1 (centres undefined),13µM,25µM,22µM,i,?,nt
COc1cc(C2C(C(=O)N3CCOCC3)=C(C)NC3=C2C(=O)CCC3)ccc1OC(C)=O (centres undefined),i,i,i,i,1.6µM,?
O=C(CCc1ncc(-c2ccccc2F)o1)Nc1ccccn1,nt,nt,i,nt,nt,nt
CCc1ccc(NC(=O)CC2C(=O)N(c3cccc(OC)c3)C(=O)N2C2CCCC2)cc1 (centres undefined),i,?,i,i,7.9µM,nt
SMILES,JMJD2A Tudor,BAZ2B block,ALOX12 inh,HP1b binding inh,G9a block,Sfp inh
NC(=O)c1cc[n+](CC(=O)c2ccc(NC(=O)c3ccccc3)cc2)cc1,?,i,i,i,i,i
Cc1ccc(S(=O)(=O)n2nc(C)c(Br)c2C)c(C)c1C,i,i,i,i,70.8µM,i
Oc1c(C(Nc2ccccn2)c2ccccc2F)ccc2cccnc12 (centres undefined),14µM,20µM,i,i,?,nt
COc1cc(/C=C(\C#N)C(=O)N2CCc3ccccc32)ccc1O,?,?,?,i,28µM,i
Cc1c(NC(=O)CSc2nc3ccc(Cl)cc3[nH]2)c(=O)n(-c2ccccc2)n1C,i,?,i,i,11µM,i
N#Cc1ccc(CN2CCC3(CC2)COc2ccccc2C(=O)N3)cc1,nt,nt,i,nt,nt,nt
COc1ccc(N2CCN(C(=O)c3ccc(S(=O)(=O)N4CCCCCC4)cc3)CC2)cc1,?,i,i,i,?,nt
Oc1c(CN2CCOCC2)cc(CN2CCOCC2)cc1CN1CCOCC1,i,nt,i,i,nt,nt
Cc1ccc(-n2cc(CNCCn3nc(C)cc3C)c(-c3ccc(F)cc3)n2)cc1,i,i,i,i,i[0.501 µM],44.7µM
CCN(CC)CCn1c(NCc2ccc(C)o2)nc2ccccc21,?,?,i,i,50.1µM,i
O=C1/C(=C\c2ccc(O)cc2)SC(=S)N1c1cccnc1,?,?,i,i,31.6µM,i
COc1ccc(C2=NOC(C)(c3sc(-c4ccc(Cl)cc4)nc3C)C2)cc1 (centres undefined),i,nt,i,i,nt,nt
COC(=O)c1sccc1NC(=S)N1CCCCC1,i,i,i,i,i[12.7 µM],i
O=S(c1ccccc1O)S(=O)c1ccccc1O (centres undefined),0.794µM,nt,2.24µM,3.55µM,nt,nt
Cc1[nH][nH]c(=O)c1C(c1ccc(-c2cccc(C(=O)O)c2)o1)c1c(C)[nH][nH]c1=O,56µM,79µM,i,?,18µM,16µM
CC(=NNc1nc2ccccc2o1)c1cc2ccccc2cn1,10µM,nt,?,i,nt,nt
S=c1[nH]nc(Cc2ccccc2)n1Cc1ccco1,4µM,i,35µM,i,?,i
O=C(CSc1nnc(-c2cccnc2)n1C1CC1)c1cc2ccccc2o1,nt,nt,i,nt,nt,nt
O=C(c1cccc(Cl)c1)N1CCCC2(Cc3ccccc3NC2=O)C1 (centres undefined),nt,nt,i,nt,nt,nt
COC(=O)/C=c1/s/c(=C(\C#N)C(=O)NCc2ccco2)n(-c2ccc(C)cc2)c1=O,i,i,i,i,?,56µM
Cc1ccc(NC(=O)CCC(=O)c2ccc(Cl)s2)nc1,i,56µM,?,i,i[12.7 µM],nt
CCOC(=O)c1cc(NC(=O)c2ccc(Cl)c(Cl)c2)ccc1N1CCOCC1,nt,nt,i,nt,nt,nt
COc1cccc(C2CC(=O)N3CN(c4cccc(Cl)c4C)CSC3=C2C#N)c1OC (centres undefined),16µM,25µM,7.9µM,?,1.8µM,3.5µM
Cc1cc(C)c(OCC(=O)N(Cc2ccc(N(C)C)cc2)C2CCS(=O)(=O)C2)c(C)c1 (centres undefined),?,?,i,i,nt,i
CC(C)Cc1csc(=S)[nH]1,4µM,nt,?,i,nt,nt
SMILES,JMJD2A Tudor,BAZ2B block,ALOX12 inh,HP1b binding inh,G9a block,Sfp inh
CCOC(=O)C1=C(CC)OC(N)=C(C#N)C1c1ccc(OC)cc1OC (centres undefined),i,i,i,i,i,i
CN(Cc1ccccc1Cl)C(=O)Cn1c(=O)c2c(ncn2C)n(C)c1=O,nt,nt,i,nt,nt,nt
CCOC(=O)CN1CC23C=CC(O2)C(C(=O)Nc2ccc(OC)cc2OC)C3C1=O (centres undefined),i,i,i,i,50.1µM,i
O=C(CC1CCS(=O)(=O)C1)N1CCCC(c2ccccc2)(c2ccccc2)C1 (centres undefined),nt,nt,i,nt,nt,nt
Cc1ccc(S(=O)(=O)c2cc(Nc3ccccc3)ccc2O)cc1,?,50µM,?,i,i[2.33 µM],nt
CC(C)CC(=O)N1CCN(Cc2ccc(C(F)(F)F)cc2)CC1,28µM,?,i,?,nt,?
CN1/C(=C\C(=O)Nc2ccc(Cl)cc2)C(C)(C)c2ccccc21,i,i,i,i,?,i
Cc1ccccc1NC(=O)c1sc(N)c(C#N)c1C,nt,nt,i,nt,nt,nt
